High-throughput results as filed in PubChem BioAssay.
LASV entry inh: Lassa virus entry inhibition. Lassa virus pseudotype entry inhibition, cell reporter. Potency, µM (series often up to 37.9 µM), actives largely listed as inhibitors. hit rate 1.2% among 300,000; calls by dose curve; tested in HEK293 cells; also: nearly all actives have a fitted effect of over 50% in size
MARV entry inh: Marburg virus entry inhibition; Potency, µM (doses to about 37.8 µM), most hits filed as inhibitors; Marburg virus pseudotyped entry inhibition, cell reporter; AID 540276; hit rate 1.8% among 300,000; calls by dose curve; tested in HEK293 cells
HCV inh: blocks hepatitis C virus; Huh7.5.1 HCVcc-Cre infection, luciferase reporter, 44 h; Potency, µM (highest dose often 41.8 µM), hits mostly inhibitors; hit rate 3.4% among 340,000; AID 651820; active = well fitted inhibition curve with a large enough effect; inconclusive = small, poorly fitted or top-dose-only effect, or another doubt; inactive = no such curve, though single readings can be large or run the other way
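Antiviral activity was scored by luciferase reporter output from cells infected with HCVcc-Cre (~0.5 moi) in presence of compound, 44 h infection period, cells seeded 1,000/well 4 h prior.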
Shiga inhibitor: Shiga toxin inhibition | Vero cells, Shiga toxin protein synthesis inhibition reporter | inhibition, % at 38.7 µM | hit rate 9.2% among 290,000 | AID 2315; in the data active = inhibition mostly above about 28%, no sharp cut-off; inactive = mostly below about 43%
FMDV inh: blocks foot and mouth disease virus; AID 1159524; FMDV antiviral cell-based qHTS; hit rate 1.2% among 410,000; Potency, µM (highest dose often 57.9 µM), usual class: inhibitors; calls by dose curve; tested in HEK293T cells; also: read-out not given here; nearly all actives have a fitted effect of over 45% in size
CHX counter: counter-screen hit for Shiga toxin inhibitors, cycloheximide | hit rate 12% among 300,000 | max response, % | cell reporter, cycloheximide protein synthesis inhibition counterscreen; in the data active = max response mostly above about 13%, no sharp cut-off; inactive = mostly below about 14%; also: read at 38.3 µM for the half of the compounds with a filed dose
Numbers stand for hits; - = inactive; ? = inconclusive; . = no result shown; + = active, no number; [ ] = another dose, or the depositor's remark. Only some compounds are listed: those with a hit (about 13% of all), similar ones and a draw of the others.

SMILES	LASV entry inh	MARV entry inh	HCV inh	Shiga inhibitor	FMDV inh	CHX counter
COc1ccc(-c2sc3cc(OC)c(OC)cc3c2C#CC2(O)CCCCC2)cc1	.	.	16µM	.	-	.
O=C(N/N=C/CCc1ccccc1)C1CCCCC1	-	-	-	-	-	-
Cc1ncsc1CCOC(=O)c1ccc(N2CCOCC2)c([N+](=O)[O-])c1	.	.	-	-	-	-
Nc1c(N(CCC2=CCCCC2)C(=O)c2ccco2)c(=O)[nH]c(=O)n1Cc1ccccc1	-	?	-	.	?	.
O=C(c1cccs1)c1ccccc1Cc1cccs1	-	-	-	.	-	.
CCCCc1ccc(NC(=O)Nc2cnccn2)cc1	.	.	?	50	-	23
CC12CCC(=O)C=C1CCC1C2C(O)CC2(C)C(c3csc(N)n3)CCC12 (stereo not drawn)	-	8.9µM	?	.	?	.
O=C(NCCn1cc(SCc2cccc(F)c2)c2ccccc21)c1cccc(C(F)(F)F)c1	-	?	.	.	?	.
Cc1cccc2c1-c1sc(C(=O)NCCCN3CCCC(C)C3)cc1CO2 (stereo not drawn)	.	.	11.2µM	-	-	-
O=C(O)Cc1nn(Cc2ccc(Br)cc2F)c(=O)c2ccccc12	.	.	.	.	-	.
O=C(Oc1ccc(-c2cnc3ccccc3n2)cc1)c1cc([N+](=O)[O-])ccc1Cl	-	-	-	82.6	-	48.3
Cc1cc(N/N=C/c2ccccc2[N+](=O)[O-])nc(-n2nc(C)cc2C)n1	?	?	2.5µM	-	?	-
C(=Nc1cccc2c(N=Cc3ccco3)cccc12)c1ccco1	.	.	-	47	-	-
Cc1cc(N/N=C/c2cccc([N+](=O)[O-])c2)nc(-n2nc(C)cc2C)n1	-	-	?	-	-	-
CC1(C)CC(=O)C(C(c2ccc(F)cc2)C2C(=O)CC(C)(C)CC2=O)C(=O)C1	-	-	-	-	-	-
O=C(CO/N=C/c1ccccc1)N1c2ccccc2Oc2ccccc21	-	?	-	-	-	-
O=c1c2ccccc2nnn1COc1ccc(F)cc1Cl	-	?	-	55.3	-	40.6
CC(=O)N1CCc2c(sc(NC(=O)c3ccc(S(=O)(=O)N(C)CC4CCCO4)cc3)c2C(N)=O)C1 (stereo not drawn)	.	.	.	.	-	.
Cc1[nH][nH]c(=O)c1C(c1ccc(-c2cccc(C(=O)O)c2)o1)c1c(C)[nH][nH]c1=O	-	-	-	74.4	-	58.5
Cc1cc(C)n(-c2nc3ccccc3c(=O)n2OCC(=O)N(C)C)n1	-	-	-	-	-	-
CN(C)CCCNc1ncnc2oc(-c3ccccc3)c(-c3ccccc3)c12	?	8.9µM	3.5µM	-	-	-
Cc1ccccc1Nc1nc(N)nc(COC(=O)c2cccn2C)n1	?	-	?	68.5	-	35.8
O=C(CCN1C(=O)C2CCCCC2C1=O)Nc1nc(-c2ccc(F)c(F)c2)cs1 (stereo not drawn)	?	-	?	-	?	-
CCN(CC)c1ccc(/C=N/NC(=O)c2cc(C)nc3ccccc23)cc1	?	?	-	-	?	-
CC(C)C(CCNC(=O)CC(Cc1ccccc1)c1ccco1)c1ccco1 (stereo not drawn)	-	?	-	-	-	22.4
SMILES	LASV entry inh	MARV entry inh	HCV inh	Shiga inhibitor	FMDV inh	CHX counter
Cc1ccc2nc3ccc(N4CCCCCCC4)nn3c(=O)c2c1	?	-	-	56.3	-	28.1
COCCN1Cc2cccc(C(=O)Nc3cc(C)cc(C)c3)c2C1=O	-	?	?	-	-	-
CCCNC(=O)C1(C)CCN(Cc2ccc(-c3ccccn3)cc2)C1 (stereo not drawn)	.	.	.	.	-	.
CN(C)C(=O)c1ccc(NC(=O)c2cc(-n3cnnc3)ccc2Cl)cc1	-	-	-	-	-	-
O=C(C1CC1)N1CCN(c2nc3c(F)cc(F)cc3s2)CC1	-	.	.	.	-	.
CCOC(=O)c1cc(NC(=O)Nc2ccccc2Cl)c(C)nc1C	?	?	?	-	?	-
Cc1ccc(C(=O)N2CC=C(c3ccccc3)CC2)o1	-	-	11µM	.	-	.
CCS(=O)(=O)Nc1cccc(C2=NN(S(C)(=O)=O)C(c3cccs3)C2)c1 (stereo not drawn)	.	.	-	-	-	-
